For eight molecules, outcome and AC50 results are on record in PubChem BioAssay (EPA / NIEHS).

Inconclusive results are not listed. Some structures have more than one record in an assay (separate samples or runs), and their calls can disagree. Calls of active or inactive are those of the source. The calls were made as follows: active = hit-call score of the fitted dose curve at least 0.9, where 1 is the maximum; inconclusive = response in the unintended direction; inactive = score below 0.9.

The target of test [1] is Estrogen receptor (Homo sapiens) (UniProt P03372). The test is described as follows: OT_ER_ERaERa_1440: Odyssey Thera (OT) 24-hour HEK293T Protein-Complementation Assay for Estrogen Receptor-alpha/-alpha Homodimer (AID 2283349).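 Also: hits raise fluorescence above DMSO for agonists and antagonists alike.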 In outline: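 Cells (HEK293T) carrying the fragment-tagged ERα LBD (aa 310-547) pair are treated with chemical for 24 hours. Nuclear and/or cytoplasmic fluorescence is then quantified on a laser scanning cytometer. Activity is scored as signal gain against DMSO.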

The target is the same in test [2]. The test is described as follows: NVS_NR_hER: NovaScreen (NVS) Nuclear Receptor Binding Assay for human Estrogen Receptor (ER) (AID 2283348). In outline:
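MCF7-derived receptor extract, radiolabelled ligand, competitive displacement. Read: scintillation counts at 18 h. DMSO = negative control/baseline. Primary 25 uM duplicate; follow-up concentration–response.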

Test [3] addresses Androgen Receptor/SRC-1 Co-activator, AR (gene 367) (UniProt P10275). The test can be described thus: OT_AR_ARSRC1_0960: Odyssey Thera (OT) 16-hour HEK293T Protein-Complementation Assay for Androgen Receptor/SRC-1 Co-activator (AID 2283353).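 Also: actives raise the signal above DMSO so potency reflects increased AR and SRC-1 complex.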 The essentials:
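Readout: 488 nm nuclear-to-cytoplasmic fluorescence ratio from imaging of at least 400 cells per image, 16 h post-dose. Reporter is Venus YFP complementation between AR and SRC-1 fusions, stably expressed in HEK293T; activity scored upward relative to DMSO.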

For test [4] the target is unchanged. The test is described as follows: OT_AR_ARSRC1_0480: Odyssey Thera (OT) 8-hour HEK293T Protein-Complementation Assay for Androgen Receptor/SRC-1 Co-activator (AID 2283354).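 Also: hits raise the complementation signal above DMSO so AC50 marks enhancers.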 The essentials:
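Split-Venus PCA, stable HEK293T, AR/SRC-1 fusions; 8 h exposure. Readout: 488nm N/C fluorescence ratio, ≥400 cells/image; fitted upward vs DMSO baseline.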

Test [5] addresses T1, Estrogen receptor (Homo sapiens) + Estrogen receptor beta (Homo sapiens) (UniProt P03372+Q92731). The test is described as follows: OT_ER_ERaERb_1440: Odyssey Thera (OT) 24-hour HEK293T Protein-Complementation Assay for Estrogen Receptor-alpha/-beta Homodimer (AID 2283356).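 Also: heteromer of ER alpha and ER beta binding domains; hits raise reporter fluorescence and both agonists and antagonists give an increase.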 The essentials:
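24 h exposure; HEK293T PCA cells with ERα/ERβ LBD fragments; signal rise in nuclear or whole-cell fluorescence over vehicle.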

The target of test [6] is Estrogen receptor beta (Homo sapiens) (UniProt Q92731). The test is described as follows: OT_ER_ERbERb_0480: Odyssey Thera (OT) 8-hour HEK293T Protein-Complementation Assay for Estrogen Receptor-beta/-beta Homodimer (AID 2283357).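 Also: active means signal gain over DMSO baseline.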 The essentials: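 Homodimerization of ER-beta LBD measured by protein-fragment complementation in HEK293T; 8 h dosing; fixed, Draq5 counterstain; fluorescence intensity gain over DMSO baseline, positive fitting direction; laser scanning cytometry.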

In test [7] the target is human Peroxisome Proliferator-activated Receptor alpha (PPARa), PPARA (gene 5465) (UniProt Q07869). The test can be described thus: NVS_NR_hPPARa: NovaScreen (NVS) Nuclear Receptor Binding Assay for human Peroxisome Proliferator-activated Receptor alpha (PPARa) (AID 2283359).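 Also: activity means loss of TR-FRET signal versus DMSO baseline.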 The essentials: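 TR-FRET signal measured at 1 h post-dosing; loss-of-signal versus DMSO negative control taken as activity. Extracted gene-protein, cell-free format. Initial single-point duplicates at 25 uM, then concentration-response retests.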

Test [8] deals with Retinoic acid receptor alpha (Homo sapiens) (UniProt P10276). The test can be described thus: NVS_NR_hRARa_Agonist: NovaScreen (NVS) Nuclear Receptor Binding Assay for human Retinoic Acid Alpha Receptor Agonism (RAR) (AID 2283361). The essentials:
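TR-FRET signal, 2 h post-dosing; cell-free extracted protein; DMSO = baseline, positive fitting direction; 25 uM single-point duplicate, then concentration series for actives.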

Test [9] has as its target Nuclear receptor subfamily 1 group I member 2 (Homo sapiens) (UniProt O75469). The test can be described thus: NVS_NR_hPXR: NovaScreen (NVS) Nuclear Receptor Binding Assay for human Pregnane X Receptor (PXR) (AID 2283365).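 Also: a drop in FRET signal versus DMSO baseline means the compound binds.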 In outline:
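Read-out: TR-FRET, human PXR, 2 h post-dosing, cell-free. Loss of signal vs DMSO taken as binding activity; 25 uM primary, concentration series secondary.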

The target in test [10] is rat Androgen Receptor (AR), Ar (gene 24208) (UniProt P15207). The test is described as follows: NVS_NR_rAR: NovaScreen (NVS) Nuclear Receptor Binding Assay for rat Androgen Receptor (AR) (AID 2283366). The essentials:
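Actives from a duplicate single-concentration (25 uM) primary run went on to concentration series. Displacement of radioligand was counted by filtration and scintillation, 18 h post-dose, using prostate extracts from testosterone-pretreated rats, with DMSO as baseline.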

The target in test [11] is T1, Estrogen receptor (Homo sapiens) + Estrogen receptor beta (Homo sapiens). The test can be described thus: OT_ER_ERaERb_0480: Odyssey Thera (OT) 8-hour HEK293T Protein-Complementation Assay for Estrogen Receptor-alpha/-beta Heterodimer (AID 2283352). The essentials:
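Human HEK293T cells were treated for 8 hours and receptor heterodimerisation was detected through reconstitution of a fluorescent reporter split between ER-alpha and ER-beta ligand-binding domains. Activity was analysed as gain of signal against DMSO.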

For test [12], the target named is Peroxisome proliferator-activated receptor gamma (Homo sapiens) (UniProt P37231). The test can be described thus: NVS_NR_hPPARg: NovaScreen (NVS) Nuclear Receptor Binding Assay for human Peroxisome Proliferator-activated Receptor gamma (PPARg) (AID 2283370). The essentials: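 Extracted receptor protein, cell-free; compound incubated 2 h then fluorescence polarization read. Baseline: DMSO. Actives from 25 uM duplicate screen re-run across concentrations.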

Test [13] deals with human Thyroid Receptor Alpha (TRa), THRA (gene 7067) (UniProt P10827). The test can be described thus: NVS_NR_hTRa_Antagonist: NovaScreen (NVS) Nuclear Receptor Binding Assay for human Thyroid Receptor Alpha Antagonism (TRa) (AID 2283362).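 Also: activity is loss of signal relative to DMSO baseline.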 In outline: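 In this biochemical format, receptor protein is dosed with chemical and read after 1 hour via AlphaLISA. Decreases from the DMSO baseline indicate antagonist activity; screening used 25 uM in duplicate before concentration-response confirmation.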

The target of test [14] is Glucocorticoid receptor (Homo sapiens) (UniProt P04150). The test is described as follows: NVS_NR_hGR: NovaScreen (NVS) Nuclear Receptor Binding Assay for human Glucocorticoid Receptor (GR) (AID 2283363).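 Also: activity is loss of specific radioligand binding signal relative to DMSO.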 In outline:
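Filter scintillation readout of tritiated/iodinated radioligand displaced by test chemical; cell-free extracted protein; 16 h. DMSO = negative control/baseline. Duplicate single-point 25 uM screen, then concentration-response on actives.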

The target in test [15] is Retinoic acid receptor alpha (Homo sapiens) (UniProt P10276). The test can be described thus: NVS_NR_hRAR_Antagonist: NovaScreen (NVS) Nuclear Receptor Binding Assay for human Retinoic Acid Alpha Receptor Antagonism (RAR) (AID 2283358). In outline: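 Read-out: time-resolved FRET binding signal, 2 h post-dose, cell-free extracted protein. Antagonism scored as signal loss versus DMSO negative control. Primary single-concentration screen at 25 uM in duplicate; concentration series for actives.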

Chain of Estrogen receptor beta (Homo sapiens) (Q92731 whole entry, looked up, the tested form may be a part): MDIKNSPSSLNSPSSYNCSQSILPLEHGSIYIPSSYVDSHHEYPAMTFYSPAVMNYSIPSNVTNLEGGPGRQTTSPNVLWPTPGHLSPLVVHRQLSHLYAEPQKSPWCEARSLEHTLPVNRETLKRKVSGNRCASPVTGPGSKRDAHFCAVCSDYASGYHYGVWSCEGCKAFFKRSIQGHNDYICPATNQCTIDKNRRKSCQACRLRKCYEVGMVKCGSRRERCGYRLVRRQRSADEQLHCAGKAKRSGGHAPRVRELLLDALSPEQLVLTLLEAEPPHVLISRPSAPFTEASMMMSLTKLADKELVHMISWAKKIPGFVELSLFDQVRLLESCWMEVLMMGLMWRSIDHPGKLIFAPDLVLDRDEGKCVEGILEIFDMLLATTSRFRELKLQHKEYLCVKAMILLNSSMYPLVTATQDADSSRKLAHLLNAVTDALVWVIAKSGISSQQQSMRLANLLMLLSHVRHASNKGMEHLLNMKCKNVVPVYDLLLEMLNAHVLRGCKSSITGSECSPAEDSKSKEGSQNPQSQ
Chain of Estrogen receptor (Homo sapiens) (P03372 whole entry, looked up, the tested form may be a part): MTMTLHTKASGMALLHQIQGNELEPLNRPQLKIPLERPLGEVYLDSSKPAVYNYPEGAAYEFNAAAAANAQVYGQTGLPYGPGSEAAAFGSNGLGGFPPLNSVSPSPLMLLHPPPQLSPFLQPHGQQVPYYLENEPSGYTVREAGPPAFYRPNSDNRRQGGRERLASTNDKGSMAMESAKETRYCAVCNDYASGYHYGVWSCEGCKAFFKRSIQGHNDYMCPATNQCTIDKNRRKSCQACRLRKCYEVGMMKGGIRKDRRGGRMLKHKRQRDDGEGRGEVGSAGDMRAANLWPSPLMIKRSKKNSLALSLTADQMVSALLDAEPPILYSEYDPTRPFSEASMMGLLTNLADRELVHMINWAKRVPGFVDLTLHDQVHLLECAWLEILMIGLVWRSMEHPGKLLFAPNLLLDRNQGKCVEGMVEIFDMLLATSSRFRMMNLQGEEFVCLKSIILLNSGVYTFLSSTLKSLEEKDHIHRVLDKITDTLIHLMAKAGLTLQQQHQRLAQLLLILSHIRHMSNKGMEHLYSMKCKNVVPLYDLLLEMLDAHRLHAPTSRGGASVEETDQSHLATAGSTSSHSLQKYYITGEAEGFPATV
T1 sequence (P03372 whole entry, looked up, the tested form may be a part): as above
T1 sequence (Q92731 whole entry, looked up, the tested form may be a part): as the sequence (Q92731 whole entry, looked up, the tested form may be a part) above
Chain of Nuclear receptor subfamily 1 group I member 2 (Homo sapiens) (O75469 whole entry, looked up): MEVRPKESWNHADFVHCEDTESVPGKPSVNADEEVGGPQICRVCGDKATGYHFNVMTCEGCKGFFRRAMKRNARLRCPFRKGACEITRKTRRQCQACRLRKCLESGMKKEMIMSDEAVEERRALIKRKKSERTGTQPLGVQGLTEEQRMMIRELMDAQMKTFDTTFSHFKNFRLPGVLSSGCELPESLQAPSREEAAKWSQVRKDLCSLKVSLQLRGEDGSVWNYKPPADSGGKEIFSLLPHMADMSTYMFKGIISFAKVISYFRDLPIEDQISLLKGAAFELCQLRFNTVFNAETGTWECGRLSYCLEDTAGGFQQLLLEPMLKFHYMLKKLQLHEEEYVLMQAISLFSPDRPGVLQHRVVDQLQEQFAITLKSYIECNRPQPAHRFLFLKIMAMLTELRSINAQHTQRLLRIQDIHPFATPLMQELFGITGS
Chain of Androgen Receptor/SRC-1 Co-activator, AR (gene 367) (P10275 whole entry, looked up, the tested form may be a part): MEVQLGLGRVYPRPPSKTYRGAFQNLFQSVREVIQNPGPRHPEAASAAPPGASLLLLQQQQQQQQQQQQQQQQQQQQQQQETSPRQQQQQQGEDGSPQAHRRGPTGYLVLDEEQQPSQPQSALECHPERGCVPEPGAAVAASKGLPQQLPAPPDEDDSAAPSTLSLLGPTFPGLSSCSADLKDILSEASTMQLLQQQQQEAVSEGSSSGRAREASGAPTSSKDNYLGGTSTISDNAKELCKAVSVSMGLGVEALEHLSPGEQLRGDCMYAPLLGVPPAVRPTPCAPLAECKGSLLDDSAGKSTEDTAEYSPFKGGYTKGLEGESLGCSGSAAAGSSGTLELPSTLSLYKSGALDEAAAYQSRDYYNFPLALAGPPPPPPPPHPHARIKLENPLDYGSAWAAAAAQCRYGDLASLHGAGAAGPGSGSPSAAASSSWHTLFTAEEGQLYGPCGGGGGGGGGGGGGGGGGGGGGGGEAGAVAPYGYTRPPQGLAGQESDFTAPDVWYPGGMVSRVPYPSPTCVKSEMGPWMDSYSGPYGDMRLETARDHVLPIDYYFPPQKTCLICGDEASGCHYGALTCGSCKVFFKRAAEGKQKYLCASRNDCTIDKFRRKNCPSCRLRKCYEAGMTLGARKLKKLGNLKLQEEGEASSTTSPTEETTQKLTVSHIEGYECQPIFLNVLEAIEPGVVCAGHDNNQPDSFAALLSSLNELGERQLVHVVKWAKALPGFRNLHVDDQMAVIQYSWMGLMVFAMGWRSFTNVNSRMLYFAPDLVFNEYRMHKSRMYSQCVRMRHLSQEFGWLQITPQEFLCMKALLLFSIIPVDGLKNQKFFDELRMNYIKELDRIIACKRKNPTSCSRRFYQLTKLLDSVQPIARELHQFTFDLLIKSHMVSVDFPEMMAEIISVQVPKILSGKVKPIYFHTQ
Chain of Peroxisome proliferator-activated receptor gamma (Homo sapiens) (P37231 whole entry, looked up): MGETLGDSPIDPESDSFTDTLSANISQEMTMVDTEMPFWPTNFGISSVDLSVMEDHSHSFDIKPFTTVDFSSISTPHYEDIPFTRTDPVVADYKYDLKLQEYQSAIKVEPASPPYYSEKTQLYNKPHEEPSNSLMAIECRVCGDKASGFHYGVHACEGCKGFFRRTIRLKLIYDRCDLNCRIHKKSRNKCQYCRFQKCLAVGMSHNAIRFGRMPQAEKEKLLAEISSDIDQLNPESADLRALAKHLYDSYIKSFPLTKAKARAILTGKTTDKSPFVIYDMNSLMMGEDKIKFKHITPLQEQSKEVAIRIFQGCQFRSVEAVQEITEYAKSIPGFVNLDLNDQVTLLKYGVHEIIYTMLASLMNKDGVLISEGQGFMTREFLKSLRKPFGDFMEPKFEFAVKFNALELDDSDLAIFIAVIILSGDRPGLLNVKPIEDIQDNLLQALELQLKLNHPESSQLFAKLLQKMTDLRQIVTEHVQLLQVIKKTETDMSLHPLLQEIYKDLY
Chain of rat Androgen Receptor (AR), Ar (gene 24208) (P15207 whole entry, looked up): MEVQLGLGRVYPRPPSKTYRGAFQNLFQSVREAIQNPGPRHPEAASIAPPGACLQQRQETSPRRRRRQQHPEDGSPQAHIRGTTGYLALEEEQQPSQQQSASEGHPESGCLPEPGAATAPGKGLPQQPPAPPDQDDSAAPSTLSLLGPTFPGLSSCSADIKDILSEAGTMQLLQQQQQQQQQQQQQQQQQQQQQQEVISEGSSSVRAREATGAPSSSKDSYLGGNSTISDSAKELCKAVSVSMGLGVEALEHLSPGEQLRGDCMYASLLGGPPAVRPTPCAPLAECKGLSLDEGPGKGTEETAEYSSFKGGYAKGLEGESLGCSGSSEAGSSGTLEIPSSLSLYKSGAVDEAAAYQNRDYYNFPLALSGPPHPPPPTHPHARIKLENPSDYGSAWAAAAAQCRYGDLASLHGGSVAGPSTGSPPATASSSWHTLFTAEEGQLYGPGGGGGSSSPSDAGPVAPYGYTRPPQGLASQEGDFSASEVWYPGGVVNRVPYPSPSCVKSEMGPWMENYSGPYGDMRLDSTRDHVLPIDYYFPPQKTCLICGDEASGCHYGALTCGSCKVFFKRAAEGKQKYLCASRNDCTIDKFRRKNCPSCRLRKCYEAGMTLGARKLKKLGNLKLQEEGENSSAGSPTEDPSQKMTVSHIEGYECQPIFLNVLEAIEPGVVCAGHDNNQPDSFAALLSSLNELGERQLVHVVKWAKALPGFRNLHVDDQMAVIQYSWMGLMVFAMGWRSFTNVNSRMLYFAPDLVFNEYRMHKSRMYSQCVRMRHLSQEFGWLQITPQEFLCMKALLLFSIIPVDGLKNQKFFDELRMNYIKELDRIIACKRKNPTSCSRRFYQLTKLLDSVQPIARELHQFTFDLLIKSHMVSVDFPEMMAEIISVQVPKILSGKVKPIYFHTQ

Take `CC(C)OC=O`: in test [1], the molecule was classed as inactive.
One may read the AC50 as the concentration giving half of the maximal activity seen. Turning to `CCCCCCCCCCCCCC[P+](CCCC)(CCCC)CCCC`, the AC50 in [2] was 14.3 µM (active); in [3], 3.59 µM (active); in test [4], 12.3 µM (active); in test [7], 8.54 µM (active); in test [8], 3.23 µM (active); in test [9], 0.0885 µM (active). The AC50 in test [10] was 3.82 µM (active). For the same molecule, the molecule was called inactive in test [1], in test [5] and in [6].
For `F[Si-2](F)(F)(F)(F)F`, the result in [1], in [11], in test [3], in [4] and in test [5] was inactive.
As to `CCCCCCCCn1sc(Cl)c(Cl)c1=O`, in test [2], the AC50 was 0.549 µM (active). Moreover, the result in test [1], in test [6] and in test [12] was inactive.
In the case of `CCCCCCCCCc1ccc(OCCO)cc1`, the molecule was called inactive in test [2], in [9] and in test [12]. For the same molecule, the AC50 in test [1] is 19.7 µM (active); in [11], 4.81 µM (active); in test [3], 20 µM (active); in test [4], 25.4 µM (active); in [5], 4.94 µM (active); in test [6] it was 4.92 µM (active).
With `CCc1cc(Cc2cc(CC)c(N)c(CC)c2)cc(CC)c1N`, the figures for the AC50 in [2], in test [5] and in test [12] were 0.0643 µM (active), 12.4 µM (active) and 14.2 µM (active), respectively. The call in [1], in test [11], in [6], in test [9] and in test [12] was inactive.
As to `CCN=C1C=CC(=C(c2ccc(N(CC)CC)cc2)c2ccc(N(CC)CC)cc2)c2ccccc21`, the concentration at half-maximal activity (AC50) in [2] is 13.8 µM (active); in [3] it was 0.451 µM (active); in test [4], 1.04 µM (active); in [13], 1.15 µM (active); in [14], 404 nM (active); in [10] it was 1.05 µM (active). For the same molecule, the call in test [1], in test [11], in [5], in test [6] and in test [12] was inactive.
For `CCCCCCCC/C=C\CCCCCCCC(=O)OCC(O)CO` (centres undefined), the call in [1], in [11], in test [3], in test [4], in test [5] and in test [6] was inactive. Also, the molecule was called inactive in test [15] and in test [12]. Also, the results for the AC50 in [7], in test [9] and in test [10] were 17 µM (active), 8.56 µM (active) and 34.8 µM (active), respectively.
